Bioassay records (PubChem)
TSG101-PTAP inh – qHTS Assay for Iinhibitors of HIV-1 Budding by Blocking the Interaction of PTAP/TSG101; 340,000 tested, under 10 active; Fluorescence polarization, FITC-PTAP peptide / Tsg101 binding; Tumor susceptibility gene 101 protein (Homo sapiens), Q99816; Potency, µM (doses to about 115 µM), for the others: top-dose activity change, negative = inhibition, hits mostly inhibitors; active = well fitted inhibition curve with a large enough effect in the main read-out, with a control signal flat, not every such curve was filed as active; inconclusive = small, poorly fitted or top-dose-only effect, or effect the other way, or a change in a side signal; inactive = no such curve, though single readings can be large or run the other way; note: % of control where 0% means no effect
Target sequence (Q99816 whole entry, looked up): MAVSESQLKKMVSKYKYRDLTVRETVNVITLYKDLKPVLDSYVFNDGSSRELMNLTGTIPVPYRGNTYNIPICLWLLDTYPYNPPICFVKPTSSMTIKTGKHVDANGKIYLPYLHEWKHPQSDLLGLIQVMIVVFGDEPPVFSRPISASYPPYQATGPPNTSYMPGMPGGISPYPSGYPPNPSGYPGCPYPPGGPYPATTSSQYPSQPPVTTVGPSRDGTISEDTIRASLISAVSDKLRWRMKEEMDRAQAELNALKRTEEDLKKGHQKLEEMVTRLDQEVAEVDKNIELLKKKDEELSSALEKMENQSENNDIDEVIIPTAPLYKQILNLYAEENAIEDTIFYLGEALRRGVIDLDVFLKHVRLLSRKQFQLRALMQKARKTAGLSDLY
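Compounds were pin-transferred onto Tsg101 binding domain (10 uM final) in HEPES pH 7.5 buffer, then FITC-PTAP peptide was added at 50 nM final. After 20 min at RT, polarization reported peptide displacement across a qHTS concentration series.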
KB-V1 cytotox – qHTS assay for MDR1-selective chemotherapeutics: Primary screen using the drug-selected MDR subline cells KB-V1 | KB-V1 MDR cells viability, CellTiter-Glo, 72 h | Potency, µM (titrated, usually from 46.1 µM), hits mostly cytotoxic | 400,000 tested, 3.4% active | AID 1347076, 2019; note: % is set by controls: 0 for no effect and ±100 for the full control effect; nearly all actives have a fitted effect of over 60% in size
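Cytotoxicity toward P-gp-expressing KB-V1 cells was determined as loss of CellTiter-Glo luminescence after 72 h at 37 degrees C. Compounds were tested in quantitative HTS format across a concentration range, with curves fitted to normalized data.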
KB-3-1 cytotox – qHTS assay for MDR1-selective chemotherapeutics: Primary screen using the parental adenocarcinoma cell KB-3-1. Potency, µM (top dose mostly 46.1 µM), actives largely listed as cytotoxic. KB-3-1 viability, CellTiter-Glo ATP luminescence, 72 h. 400,000 tested, 1.4% active; note: % is set by controls: 0 for no effect and ±100 for the full control effect; nearly all actives have a fitted effect of over 60% in size
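Cytotoxicity in the drug-sensitive parental line KB-3-1 was scored as loss of CellTiter-Glo luminescence following 72 h incubation with compound. Values come from curve fitting of normalized concentration-response data.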
SW480 rerep – A quantitative high throughput screen for small molecules that induce DNA re-replication in SW480 colon adenocarcinoma cells; SW480 DNA re-replication, Hoechst DNA content imaging, 48 h; AID 624297, 2012; 340,000 tested, 1.8% active; Potency, µM (series often up to 46.1 µM), inactives show at the highest dose re-replication activation, hits mostly activators; note: % of control where 0% means no effect; nearly all actives have a fitted effect of over 55% in size
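Compounds, transferred as 23 nL by pin tool, were incubated with cells for 48 hr; DNA content per nucleus was then quantified by Hoechst staining and fluorescence plate imaging.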
MCF10A rerep – A quantitative high throughput screen for small molecules that induce DNA re-replication in MCF 10a normal breast cells | 350,000 tested, 2.9% active | Potency, µM (top dose mostly 46.1 µM), for inactives: top-dose activity, positive = re-replication, actives largely listed as activators | MCF 10A DNA re-replication, Hoechst nuclear intensity, 48 h | AID 624296, 2012; note: % of control where 0% means no effect; nearly all actives have a fitted effect of over 50% in size
PINK1 expr mod – A Quantitative High throughput Screen to Identify Chemical Modulators of PINK1 Expression. PINK1 immunofluorescence, high-content cytometry, 24 h. Potency, µM (highest dose often 76.6 µM), without a hit: top-dose activation (PINK1 increase), most hits filed as activators. 410,000 tested, 0.2% active. AID 624263, 2012; active = well fitted activation curve with a large enough effect; inconclusive = small, poorly fitted or top-dose-only effect; cell line not stated here; note: % of control where 0% means no effect; nearly all actives have a fitted effect of over 65% in size
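PINK1 protein level read as immunofluorescence by microplate cytometer in a fixed, stained stable cell line after 24 h exposure to five compound concentrations, with CCCP as control.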
Starred values were filed as active, the others as inactive; i = inactive; ? = inconclusive; · = not tested or not shown; ! = a repeat was not active; [ ] = dose if it differs, or a comment. This is a sample that favours compounds with a hit; in the whole collection about 6.8% have one here. Unless noted, calls come from the whole dose curve; as a rule, active = well fitted curve in the direction sought with a large enough effect; inconclusive = small, poorly fitted or top-dose-only effect, or another doubt; inactive = no such curve, though single readings can be large; an effect the other way counts as inactive or inconclusive. Potency is the fitted concentration of half-maximal effect.

SMILES | TSG101-PTAP inh | KB-V1 cytotox | KB-3-1 cytotox | SW480 rerep | MCF10A rerep | PINK1 expr mod
CCCCOc1ccc(C(=O)Nc2ccc(N3CCN(C(=O)C(C)C)CC3)cc2)cc1 | 0% | i | i | 2% | 2% | 2%
COc1ccccc1Nc1sc(C(=O)c2ccc3c(c2)OCO3)c(N)c1S(=O)(=O)c1ccccc1 | · | ? | i | · | · | -1%
CCc1n[nH]c(=S)n1/N=C/c1cccc2ccccc12 | 0% | 5.8µM* | 6.5µM* | -6%[9.22 µM] | ? | -1%
CCc1ccc(NC(=O)Nc2cn(C)c(=O)c3ccccc23)cc1 | · | · | · | · | · | -1%
O=C(NCCC1CCCCN1S(=O)(=O)c1ccccc1)C(=O)Nc1ccccc1F (stereo not given) | 0% | i | i | -123% | -4% | -5%
Cc1c(C(=O)NCc2cccc([N+](=O)[O-])c2)sc(=O)n1Cc1ccc(C(C)C)cc1 | · | 9.2µM* | ? | · | · | 1%
COc1ccc(C)cc1NC(=O)Cn1nc(N2CCN(c3ccccc3OC)CC2)ccc1=O | · | i | i | · | · | 4%
Cc1cc(NC(=O)c2ccccc2NS(=O)(=O)c2c(C)c(C)cc(C)c2C)no1 | -8% | i | i | 9.2µM* | 12µM* | -1%[38.3 µM]
O=C(Nc1ccc(Cl)cc1)Nc1nnc(-c2ccncc2)s1 | -1% | 2.6µM*! | ? | -3% | ? | 7.9µM*
Cc1ccc(-n2nc(CO)c(C(=O)NCCCCc3ccccc3)n2)cc1 | · | · | · | · | · | 0%
COc1ccc(-c2c(C#N)c(SCC(=O)Nc3ccccc3C)nc(C)c2C(=O)Nc2ccccc2)cc1OC | · | · | · | · | · | -1%
CCn1c(SCC(=O)Nc2nc(-c3ccc(C)cc3)cs2)nnc1-c1ccccc1 | -7% | 2.6µM* | ? | 2% | 14% | ?
CCOc1cc(-c2sc(Nc3ccccc3)n[n+]2-c2ccc(F)cc2)ccc1OC | -14% | i | ? | 10% | -9% | 3%
CC1Cc2ccccc2N1C(=S)NC(=O)c1ccc(Cl)cc1Cl (stereo not given) | 1% | 16µM* | i | 5% | 13% | 0%
CCOC(=O)C1CCCN(c2nnnn2-c2ccccc2)C1 (stereo not given) | -3% | i | i | -7% | 23% | 0%
COC(=O)CC1CC2(C(=O)OC)c3[nH]c4ccccc4c3CCN2C1=O (stereo not given) | · | i | i | · | · | 2%
CC(=O)N1Cc2cc(C(=O)NCC(F)(F)F)nc(-c3cccc(-c4cc5ccccc5o4)c3)c2[C@H]1CCO | · | ? | ? | · | · | 8%
CCOC(=O)c1c(C)oc2nc(C)nc(NCc3cccc(Cl)c3)c12 | · | i | i | · | · | 1%
O=C1Nc2cc(C(=O)NCCCN3CCOCC3)ccc2S/C1=C/c1cccc(Cl)c1 | 1% | i | i | 15µM* | 16µM* | 3%
COc1ccc(S(=O)(=O)N(C)C[C@H]2Oc3ccc(NS(=O)(=O)c4cccs4)cc3C(=O)N([C@H](C)CO)C[C@@H]2C)cc1 | -6% | i | i | ? | 3.3µM* | -1%
CCOC(=O)c1c(NC(C)=O)sc2c1CCC(C=NCCCN(CC)CC)=C2Sc1ccccc1 | -4% | 16µM* | ? | ? | ? | 1%
COc1ccccc1CN1CCC2(CCC(CNC(=O)c3ccccc3N(C)C)O2)CC1 (stereo not given) | · | · | · | · | · | -1%
CN(C)c1ccc(C(CNS(=O)(=O)c2ccc3ccccc3c2)c2c[nH]c3ccccc23)cc1 (stereo not given) | -1% | 15µM* | i | -6% | ? | 10%
Cc1ccc(-c2noc(C3CCCN(C(=O)c4c(F)cccc4F)C3)n2)cc1 (stereo not given) | · | 16µM* | i | 1% | ? | 3%[38.3 µM]
Cc1ccc2c(c1)c(=O)c(Br)c(C)n2Cc1ccccc1 | 0% | 18µM* | ? | 1% | ? | 6%
SMILES | TSG101-PTAP inh | KB-V1 cytotox | KB-3-1 cytotox | SW480 rerep | MCF10A rerep | PINK1 expr mod
O=C(Cc1ccccc1)Nc1cc(Cl)ccc1Sc1ccccc1 | -2% | 18µM* | i | -32% | -2% | 13%
Cc1ccccc1NC(C)C(=O)N/N=C/c1ccccc1OCc1cccc(Br)c1 (stereo not given) | 0% | ? | ? | ? | ? | 0%
NC(=O)c1c(NC(=O)c2c(F)cccc2F)sc2c1CCN(Cc1ccccc1)C2 | ? | i | ? | 13% | 26µM* | 17%
c1ccc(-c2noc(C34CC5CC(CC(C5)C3)C4)n2)cc1 | -4% | i | i | -2% | 12µM* | 6%
Fc1ccccc1-c1ccc(/C=N/Nc2nc3ccccc3[nH]2)o1 | 0% | ? | ? | ? | 18µM* | 22%
Cc1cccn2c(=O)c(C=O)c(N3CCCCCC3)nc12 | -7% | 15µM* | i | -9% | ? | -5%[38.3 µM]
Cc1cn2c(=O)cc(COC(=O)c3cccc(NC(=O)COc4ccccc4Cl)c3)nc2s1 | · | · | · | · | · | 0%
CCOC(=O)c1c(C)[nH]c(C2=NNC(=Nc3ccccc3OC)SC2)c1C | 1% | ? | 18µM* | ? | 12% | ?
CCOc1cc(NS(=O)(=O)c2ccc(NC(C)=O)cc2)c(OCC)cc1NC(=O)C(C)C | -12% | ? | i | -7% | ? | 1%[38.3 µM]
CCN(c1cccc(C)c1)S(=O)(=O)c1c(C)[nH]c(=O)[nH]c1=O | -3% | i | i | 1% | 19% | 0%[38.3 µM]
O=C(Nc1ccc(S(=O)(=O)N2CCCCCC2)cc1)c1cc(=O)c2ccccc2o1 | · | i | i | · | · | 2%
CCc1ccc(C2N3CC4(C)CN2CC(c2ccccc2)(C3)C4=O)cc1 (stereo not given) | · | ? | i | · | · | 3%
CN1CCc2c(OCc3ccc(F)cc3)cccc2C1=O | -2% | ? | i | -5% | -8% | 6%
CC(c1cccs1)N(Cc1ccco1)C(=O)Nc1ccc(Cl)c(Cl)c1 (stereo not given) | -2% | 16µM* | i | ? | ? | 5%[38.3 µM]
NNC(=O)CCn1c2ccccc2c2ccccc21 | -7% | i | i | 86% | 12µM* | 15%
N#Cc1ccc(S(=O)(=O)N2CCC(Oc3cccc(C(F)(F)F)c3)CC2)cc1 | · | · | · | · | · | 1%
CCOc1ncccc1C(=O)OCc1ccc(C(=O)OC)cc1 | -8% | i | ? | 7.3µM* | 3% | 13%
Cc1ccc(-c2nnc(SCC(=O)Nc3ccccc3N3CCOCC3)o2)cc1 | -2% | 13µM* | i | -2% | 7% | 1%
CN1/C(=C\C(=O)c2cccs2)C(C)(C)c2ccccc21 | 1% | ? | i | ? | 4.1µM* | 4%
C#CCn1c(=NC(=O)c2ccc(Cl)s2)sc2cccc(OC)c21 | 1% | i | i | 11% | 18µM* | 8%
